Bioassay records (PubChem BioAssay)
BLM inh = inhibitors of human Bloom syndrome helicase BLM | Potency, µM (highest dose often 56.1 µM), for the others: at the highest dose activity change, negative = inhibition, most hits filed as inhibitors | 350,000 compounds, 0.2% hits | recombinant BLM DNA unwinding, fluorescence dequenching;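 further: plate controls were vehicle for no effect and no enzyme for full effect; nearly all actives have a fitted effect of over 35% in size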
TRb-SRC2 inh = TRbeta-SRC2 interaction inhibition. 280,000 compounds, 0.065% hits. Potency, µM (doses to about 106 µM), for the others: at the top dose activity change, negative = inhibition, usual class: inhibitors. TRbeta-SRC2 peptide binding, fluorescence polarization; receptor liganded with 1 µM T3. AID 1469;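 further: plate controls were bound peptide for no effect and peptide without receptor for full effect; nearly all actives have a fitted effect of over 50% in size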
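TRb LBD 0.6 uM + Texas Red SRC2 peptide 20 nM, 1 uM T3, Tris buffer w/ 5% DMSO; compound pinned, 5 h RT; FP read ex 555/em 632; normalized to unbound and bound controls.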
TR SRC2 fluor cs = counter-screen for TRb-SRC2 inhibitors: fluorescence interference; TRb/SRC2 Texas Red total fluorescence interference; Potency, µM (doses to about 106 µM), for inactives: at the highest dose fluorescence change, negative = quenching; 280,000 compounds, 0.29% hits; AID 1479; active means well fitted curve in either direction with a large enough effect; inconclusive means small, poorly fitted or top-dose-only effect
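Human TRb ligand-binding domain at 0.6 uM with 20 nM Texas Red SRC2 peptide in Tris buffer containing 1 uM T3 and 5% DMSO, incubated with compound 5 h at ambient temperature. Total fluorescence (555/632 nm) calculated as parallel + 2 × perpendicular.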
APEX1 inh = inhibitors of human APE1 endonuclease. recombinant APE1, TAMRA/BHQ-2 abasic DNA cleavage fluorescence. 350,000 compounds, 0.35% hits. Potency, µM (doses to about 65.8 µM), for the others: top-dose activity change, negative = inhibition, hits mostly inhibitors. P27695;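 further: plate controls were vehicle for no effect and reference inhibitor for full effect; nearly all actives have a fitted effect of over 55% in size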
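Readout is kinetic fluorescence (ex 525, em 598 nm) from cleavage of 50 nM TAMRA/BHQ-2 THF abasic duplex by 0.75 nM APE1, compound added 15 min beforehand at RT.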
RECQ1 inh-1 = blocks DNA unwinding by human RECQ1; AID 2549; 240,000 compounds, 0.54% hits; Potency, µM (top dose mostly 57.3 µM), for the others: top-dose activity, negative = inhibition, actives largely listed as inhibitors; RECQ1 DNA unwinding, red fluorescence kinetic read; P46063;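 further: plate controls were vehicle for no effect and no enzyme for full effect; nearly all actives have a fitted effect of over 30% in size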
Target sequence (P46063 whole entry, looked up): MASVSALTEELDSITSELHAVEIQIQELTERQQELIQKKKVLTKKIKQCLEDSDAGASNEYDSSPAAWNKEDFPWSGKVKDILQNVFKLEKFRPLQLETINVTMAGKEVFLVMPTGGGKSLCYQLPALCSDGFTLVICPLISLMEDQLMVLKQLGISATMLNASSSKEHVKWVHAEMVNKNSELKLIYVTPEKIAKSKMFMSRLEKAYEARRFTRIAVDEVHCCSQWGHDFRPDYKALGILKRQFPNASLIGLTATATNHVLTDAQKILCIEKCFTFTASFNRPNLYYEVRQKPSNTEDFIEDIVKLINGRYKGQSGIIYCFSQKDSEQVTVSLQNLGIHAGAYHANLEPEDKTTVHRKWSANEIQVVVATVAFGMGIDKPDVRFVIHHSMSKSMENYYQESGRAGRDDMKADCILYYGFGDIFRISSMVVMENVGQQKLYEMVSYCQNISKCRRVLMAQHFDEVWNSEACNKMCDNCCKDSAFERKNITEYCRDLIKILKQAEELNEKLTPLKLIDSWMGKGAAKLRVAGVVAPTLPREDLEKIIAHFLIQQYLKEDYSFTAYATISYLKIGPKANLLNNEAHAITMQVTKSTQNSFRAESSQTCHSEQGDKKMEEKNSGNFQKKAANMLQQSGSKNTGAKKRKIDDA
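RECQ1T1 50 nM; forked duplex (20 bp + 30-nt ss tails) 200 nM, ATP 2 mM final; pH 8.0, 2 mM MgCl2, 2.5 ug/ml poly(dI-dC); 15 min compound preincubation; discontinuous kinetic read over 2 h at RT.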
RGS12 GoLoco inh = blocks human Gai1 binding to RGS12 GoLoco peptide, red readout; Potency, µM (top dose mostly 61.6 µM), inactives show at the top dose activity, negative = inhibition, hits mostly inhibitors; 230,000 compounds, 0.44% hits; AID 880; Gai1:RGS12 GoLoco peptide FP, rhodamine, 10 min; active means well fitted inhibition curve with a large enough effect, not every such curve was filed as active; inactive means no such curve, though single readings can be large or run the other way; further: nearly all actives have a fitted effect of over 30% in size
RECQ1 conf = confirmation of human RECQ1 helicase inhibitors | AID 2708 | RECQ1 helicase DNA unwinding, fluorescence | shares compounds with RECQ1 inh-1 | Potency, µM (series often up to 229 µM), for inactives: at the top dose activity change, negative = inhibition, most hits filed as inhibitors | 610 compounds, 28% hits; further: nearly all actives have a fitted effect of over 45% in size
RECQ1 ADP FP = ADP displacement flagged in RECQ1 inhibitor counter-screen. 530 compounds, 27% hits. Potency, µM (highest dose often 228 µM), without a hit: top-dose activity change, negative = inhibition, most hits filed as inhibitors. shares compounds with RECQ1 inh-1. AID 2711. ADP fluorescence polarization displacement counterscreen; further: nearly all actives have a fitted effect of over 45% in size
RECQ1 inh-2 = RECQ1 helicase inhibition confirmed, round 2; shares compounds with RECQ1 inh-1; recombinant RECQ1 DNA unwinding, red fluorescence; Potency, µM (doses to about 119 µM), inactives show at the top dose activity, negative = inhibition, actives largely listed as inhibitors; 1,100 compounds, 15% hits; further: nearly all actives have a fitted effect of over 50% in size
Starred values were filed as active, the others as inactive; [ ] = remark or other dose. Only some compounds are listed: those with a hit (about 0.9% of all), similar ones and a draw of the others. Unless noted, the call rests on the fitted dose curve; in most records, active means well fitted curve in the direction sought with a large enough effect; inconclusive means small, poorly fitted or top-dose-only effect, or another doubt; inactive means no such curve, though single readings can be large; an effect the other way counts as inactive or inconclusive. Unless noted, on the % scale 0 is the no-effect control and ±100 the full control effect; potency means the concentration at half of the fitted maximal effect.

What do the screens show for `CCCCn1nc(NC(=O)c2cccc(Cl)c2)c2cc3ccccc3nc21`?
BLM inh: 0.8%; TRb-SRC2 inh: -1.3%; TR SRC2 fluor cs: 5.5%

How did CC(=O)Oc1ccc(C(=O)[C@H]2[C@H]3C(=O)N(c4ccc5ccccc5c4)C(=O)[C@H]3[C@@H]3C=CC=NN32)cc1 do in these assays?
BLM inh: -10.6%; TRb-SRC2 inh: -1.5%; TR SRC2 fluor cs: -26.3%; APEX1 inh: 12.8%; RECQ1 inh-1: 31.6µM*; RGS12 GoLoco inh: 23.6%; RECQ1 inh-2: inconclusive

What do the screens show for `CC1=CN2C(=N)/C(=C/c3ccc([N+](=O)[O-])o3)C(=O)N=C2S1`?
BLM inh: -17.8%; TRb-SRC2 inh: -7.4%; TR SRC2 fluor cs: 44.7µM*[fluorescent]; APEX1 inh: inconclusive; RECQ1 inh-1: 28.2µM*; RGS12 GoLoco inh: 93.8%; RECQ1 inh-2: inconclusive

What do the screens show for `CCc1cc(=O)oc2cc(C)c(CN3CCCCC3)c(O)c12`?
BLM inh: 17.8µM*; TRb-SRC2 inh: -0.5%; TR SRC2 fluor cs: -15.2%; APEX1 inh: 22.4µM*; RECQ1 inh-1: 10µM*; RGS12 GoLoco inh: 24.9%; RECQ1 conf: inconclusive; RECQ1 ADP FP: 63.1µM*; RECQ1 inh-2: -14.8%

What do the screens show for `CCOc1ccc(C(=O)c2ccc(OC)c(O)c2O)cc1`?
BLM inh: -1.3%; TRb-SRC2 inh: 2.3%; TR SRC2 fluor cs: -1.2%; APEX1 inh: 13.1%; RECQ1 inh-1: inactive; RGS12 GoLoco inh: 5.5%

Results for O=C(CSc1nc2ccccc2[nH]1)N1c2ccccc2Sc2ccccc21 ?
BLM inh: -6.9%; TRb-SRC2 inh: -4.9%; TR SRC2 fluor cs: inconclusive; APEX1 inh: inconclusive; RECQ1 inh-1: inconclusive; RGS12 GoLoco inh: 15.5%; RECQ1 inh-2: inconclusive

What do the screens show for `Cn1c(=O)[nH]c2cc(-c3noc(-c4ccc(Br)cc4)n3)ccc21`?
BLM inh: -5.4%; TRb-SRC2 inh: 2.5%; TR SRC2 fluor cs: -31.3%

What do the screens show for `CC(C)c1ccc2cc(C(C)C)ccc2c1`?
TRb-SRC2 inh: -2.1%[201 µM]; TR SRC2 fluor cs: 3.3%[201 µM]

What do the screens show for `O=C(O)CC(CC(=O)Nc1ccccc1C(=O)O)c1ccccc1` (stereo unspecified)?
BLM inh: -1.8%; TRb-SRC2 inh: 0.0%; TR SRC2 fluor cs: -1.8%; APEX1 inh: -2.1%; RECQ1 inh-1: -3.4%; RGS12 GoLoco inh: -3.9%; RECQ1 conf: 25.3%; RECQ1 ADP FP: 0.4%

How did Nc1c2c(=O)oc(-c3ccccc3)cc2nn1-c1ccccc1 do in these assays?
BLM inh: -6.6%; TRb-SRC2 inh: -2.7%; TR SRC2 fluor cs: -3.0%; APEX1 inh: -6.8%; RECQ1 inh-1: -7.7%; RGS12 GoLoco inh: -0.9%

What do the screens show for `COc1cccc(-c2nnc3sc(-c4ccccc4)nn23)c1`?
BLM inh: -0.3%; TRb-SRC2 inh: -16.0%; TR SRC2 fluor cs: -1.6%; APEX1 inh: -0.5%; RECQ1 inh-1: -4.9%; RGS12 GoLoco inh: 9.7%

Results for COC(=O)c1cccc(C(=O)Oc2cccc(Br)c2)n1 ?
BLM inh: -0.4%; TRb-SRC2 inh: 7.9%; TR SRC2 fluor cs: 0.6%; APEX1 inh: -0.9%; RECQ1 inh-1: 14.1µM*; RGS12 GoLoco inh: -12.3%; RECQ1 conf: 10.7%[114 µM]; RECQ1 ADP FP: 27.7%[91.9 µM]; RECQ1 inh-2: -5.0%

What do the screens show for `CCOC(=O)C1CN(S(=O)(=O)c2cccc(C(F)(F)F)c2)c2cc(CC(=O)OC)ccc2O1` (stereo unspecified)?
BLM inh: -10.7%; TRb-SRC2 inh: 8.9%; TR SRC2 fluor cs: -2.5%; APEX1 inh: 4.7%; RECQ1 inh-1: 39.8µM*; RGS12 GoLoco inh: -8.9%; RECQ1 inh-2: -10.1%

How did O=C(/C=C/c1ccco1)N1CCCC(c2ccccc2)C1 (stereo unspecified) do in these assays?
BLM inh: -18.2%; TRb-SRC2 inh: 0.5%; TR SRC2 fluor cs: -1.4%; APEX1 inh: -14.8%; RECQ1 inh-1: inconclusive; RGS12 GoLoco inh: 21.6%; RECQ1 inh-2: inconclusive

What do the screens show for `O=C(O)CCNc1cc(N2CCN(C(=O)c3ccco3)CC2)c2noc3c2c1C(=O)c1ccccc1-3`?
BLM inh: -15.9%; APEX1 inh: -33.5%

What do the screens show for `CC1(C)c2ccccc2N2CCC(=O)NC21/C=C/c1ccco1` (stereo unspecified)?
BLM inh: -6.5%; TRb-SRC2 inh: inconclusive; TR SRC2 fluor cs: 44.7µM*[fluorescent]; APEX1 inh: -3.1%; RECQ1 inh-1: inconclusive; RGS12 GoLoco inh: 14.9%; RECQ1 inh-2: -4.2%

What do the screens show for `C=C[C@@H](C1=CC(=O)C(OC)=C(OC)C1=O)c1ccccc1`?
BLM inh: -2.2%; TRb-SRC2 inh: -6.2%; TR SRC2 fluor cs: -2.3%; APEX1 inh: 0.8%; RECQ1 inh-1: -11.5%; RGS12 GoLoco inh: -8.2%

How did CC[C@H]1OC(=O)C[C@@H](O)[C@H](C)[C@@H](O[C@@H]2O[C@H](C)[C@@H](O)[C@H](N(C)C)[C@H]2O)[C@@H](CCN2C[C@H](C)C[C@H](C)C2)C[C@@H](C)C(=O)/C=C/C(C)=C/[C@@H]1CO[C@@H]1O[C@H](C)[C@@H](O)[C@@H](OC)[C@H]1OC do in these assays?
APEX1 inh: -1.9%

What do the screens show for `CCOC(=O)N1CCc2c(sc(NCc3sccc3C)c2C(=O)Nc2cc(OC)ccc2OC)C1`?
BLM inh: -6.5%; TRb-SRC2 inh: -0.5%; TR SRC2 fluor cs: -5.5%

How did Cc1ccccc1OCCCCc1c(C)n[nH]c1C do in these assays?
BLM inh: -2.6%; TRb-SRC2 inh: -5.9%; TR SRC2 fluor cs: -0.1%; APEX1 inh: -0.8%; RECQ1 inh-1: inconclusive; RGS12 GoLoco inh: 4.4%; RECQ1 inh-2: -13.9%

Results for COc1ccc(-c2nc3cnc(N4CCNCC4)nc3n(Cc3cccc(OC)c3)c2=O)cc1 ?
BLM inh: inconclusive; APEX1 inh: inconclusive; RECQ1 inh-1: inconclusive; RGS12 GoLoco inh: 3.8%; RECQ1 inh-2: inconclusive
